Experimental data: PubChem BioAssay AID1851 (National Center for Advancing Translational Sciences (NCATS), 2009)
Several values for one entry are separate records, joined by “and”; a condition that tells them apart may be missing. Identical values can stand only once. Among all 16,000 compounds or so, about 5,800 (36%) were called active. Another 23% or so got no clear call; they are omitted. The list shows a part of the results. A number with no mark means an inactive call. Calls follow the shape of the dose curve; as a rule, active = well fitted curve in the direction sought with a large enough effect; inconclusive = small, poorly fitted or top-dose-only effect, or effect the other way; inactive = no such curve, though single readings can be large or run the other way.

Molecular target: Cytochrome P450 2C19 (Homo sapiens) (UniProt P33261)
Sequence (P33261 whole entry, looked up): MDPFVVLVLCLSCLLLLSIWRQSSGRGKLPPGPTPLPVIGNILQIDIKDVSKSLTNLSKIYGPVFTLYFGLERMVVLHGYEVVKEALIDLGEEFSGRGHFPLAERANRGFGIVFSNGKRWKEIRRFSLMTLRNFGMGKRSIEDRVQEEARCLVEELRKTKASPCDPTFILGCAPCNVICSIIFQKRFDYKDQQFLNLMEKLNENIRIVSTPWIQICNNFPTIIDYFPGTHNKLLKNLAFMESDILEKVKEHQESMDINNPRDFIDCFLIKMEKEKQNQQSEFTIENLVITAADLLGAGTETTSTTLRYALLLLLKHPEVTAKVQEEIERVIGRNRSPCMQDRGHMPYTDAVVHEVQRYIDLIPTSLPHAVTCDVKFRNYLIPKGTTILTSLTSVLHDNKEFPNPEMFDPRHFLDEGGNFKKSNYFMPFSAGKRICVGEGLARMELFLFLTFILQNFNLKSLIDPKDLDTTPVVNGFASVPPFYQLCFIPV
Assay: Cytochrome panel assay with activity outcomes
Settings: recombinant CYP, pro-luciferin dealkylation, luminescence, p450-cyp2c19; series mostly up to 57.1 µM; activity, negative = inhibition: at the top concentration
Method: The P450 gene superfamily is involved in the metabolism and clearance of xenobiotics. This assay used various human CYP P450 isozymes to measure the dealkylation of various pro-luciferin substrates to luciferin. The luciferin is then measured by luminescence after the addition of a luciferase detection reagent. Pro-luciferin substrate concentration in the assay was equal to its KM for its CYP P450 isozyme. Inhibitors and some substrates limit the production of luciferin, and decrease measured luminescence.
NCGC Assay Protocol Summary:
1, Reagent, 2 uL, Isozyme and Pro-Luciferin
2, Library compounds, 23 nl, 40 uM to 0.24 nM dilution series
3, Controls, 23 nl, Isozyme specific inhibitor
4, Reagent, 2 uL, NADPH regeneration solution
5, Incubation time, 60 min, Isozyme specific temperature
6, Reagent, 4ul, Detection reagent
7, Incubation time, 20 min, Isozyme specific temperature
8, Detection, 1 sec, ViewLux luminescent read
The luciferase-based P450-GloTM Screening Systems were obtained from Promega (Madison, WI) for CYP 1A2 (V9770), CYP 2C9 (V9790), CYP2 C19 (V9880), CYP 2D6 (V9890), and CYP 3A4 Luciferin-PPXE (V9910) and were adapted for 1,536-well microplates and an automated protocol. The control compounds furafylline for 1A2 (F124), sulfaphenazole for CYP 2C9 (S0758), ketoconazole for CYP 2C19 (K1003), quinidine for 2D6 (Q3625), and ketoconazole for 3A4 (K1003) were purchased from Sigma Aldrich (St. Louis, MO). Recombinant P450 enzymes were obtained from baculovirus constructs expressed in insect cells (BD/Gentest).
Medium-binding white solid Kalypsys plates used. Mixtures kept on ice. 1A2: 10 nM 1A2, 100 uM Luc-ME, 100 mM KPO4; 2C9: 10 nM 2C9, 100 uM Luc-H, 25 mM KPO4; 2C19: 5 nM 2C19, 10 uM Luc-H EGE, 50 mM KPO4; 2D6: 5 nM 2D6, 30 uM Luc-ME EGE, 100 mM KPO4; 3A4: 10 nM, 25 uM Luc-PPXE. All amounts are reflected in their final concentration, working concentration is 2x.
NADPH regeneration solution: 1.3 mM NADP+, 3.3 mM glucose-6-phosphate, 3.3 mM MgCl2, 0.4 U/mL glucose-6-phosphate dehydrogenase for all isozymes, 200 mM KPO4 for 3A4. Mixture prepared at RT but kept on ice during automated run.
RT incubation in auxilliary plate hotel for 1A2, 2D6, and 3A4; 37C for 2C9 and 2C19.
Keywords: P450, CYP1A2, CYP2C19, CYP2C9, CYP2D6, CYP3A4, Luciferase, MLSMR, MLSCN, NIH Roadmap, qHTS, NCGC
% is scaled to controls: 0 for no effect and ±100 for the full control effect.

Compound	AC50	activity, negative = inhibition
Cc1cc(C)c(NC(=O)C2CCCN2C)c(C)c1 (stereo not drawn)		-28.8%
CC[C@]1(O)C[C@H]2CN(CCc3c([nH]c4ccccc34)[C@](C(=O)OC)(c3cc4c(cc3OC)N(C=O)[C@H]3[C@@](O)(C(=O)OC)[C@H](OC(C)=O)[C@@]5(CC)C=CCN6CC[C@]43[C@H]65)C2)C1		0.687%
CCC(=O)NNC(=O)CCC(=O)Nc1ccccc1		-11.9%
CN(C)Cc1cc(C(C)(C)C)ccc1-c1ccc(C(C)(C)C)cc1CN(C)C		39.4% [at 11.4 µM]
N=C(N)c1ccccc1		-22%
O=C(c1cccc(F)c1)N1CCC2(CC1)CCN(c1ccccc1)CC2		-28.2%
COC(=O)C/C=C\[C@@H](C)[C@@H](/C=N\O[C@@H](C)c1cn([C@H](CO)Cc2ccccc2)nn1)OC		-27.6% [at 11.4 µM] and -8.78% [at 11.4 µM]
C[C@H](N=C(NC#N)Nc1ccncc1)C(C)(C)C		5.2%
COc1ccc(CNC(=O)CN(CC2CCCO2)C(=O)CNS(=O)(=O)c2ccccc2)cc1 (stereo not drawn)	14.1 µM (active)	
O=C(O)c1nnsc1COCc1ccccc1		2.27% [at 11.4 µM]
Clc1ccccc1-c1cc(NCc2cccnc2)ncn1		-38%
COCCn1c(=O)c(-c2ccc(OC)cc2)nc2cnc(N3CCOCC3)nc21		1.17%
CCOC(=O)C(NC(C)=O)C(=O)O (stereo not drawn)		-5.2%
CC(C)(C)c1cccc(Oc2nn[nH]n2)c1	7.94 µM (active)	
O=C(O)c1ccccc1Nc1cccc(OCc2ccc3ccccc3n2)c1	5.01 µM (active)	
Clc1ccccc1CSc1nnc(/C=C/c2ccccc2)o1	6.31 µM (active)	
COC(=O)CN(c1ccc(OC)cc1)S(=O)(=O)c1c(C)noc1C	5.01 µM (active)	
O=C(Cc1ccccc1)NC(=S)Nc1cc(C(F)(F)F)ccc1Cl	0.708 µM (active)	
Cc1ccc(S(=O)(=O)/C(C#N)=C/c2c(N3CC(C)OC(C)C3)nc3ccccn3c2=O)cc1 (stereo not drawn)	14.1 µM (active)	
CC(=O)NCCc1c(Cc2ccccc2)[nH]c2ccccc12	25.1 µM (active)	
CCCn1nnnc1-c1cccc(Cl)c1	5.01 µM (active)	
CCC(C)n1c(NC(=O)c2ccccc2)c(C#N)c2nc3ccccc3nc21 (stereo not drawn)	28.2 µM (active)	
COc1ccc(C(=O)N2CCC3(CC2)CN(C(=O)Nc2ccccc2)C3)cc1		7.1%
Cc1cc(=O)c2ccccc2[nH]1		-24.5%

Compound	AC50	activity, negative = inhibition
COc1cccc(-c2nc(N(C)C)c3ccccc3n2)c1	20 µM (active)	
CCOc1ccccc1NC(=O)CN1CCC(NC(=O)c2ccccc2)CC1	1 µM (active)	
CCCCCOC(=O)c1c(N)n(CCOC)c2nc3ccccc3nc12	14.1 µM (active)	
CC1=C(C(N)=O)C(c2ccccn2)n2nc(SCc3ccccc3Cl)nc2N1 (stereo not drawn)		-88%
CC(=O)Nc1cccc(C(=O)OCc2ccc(C(=O)Oc3ccc(Cl)cc3)cc2)c1	4.47 µM (active)	
C[C@@H](C(=O)Nc1ccc2ccccc2c1)[C@H]1C[C@]1(C)[C@H](NC(=O)Oc1ccc(F)cc1)c1ccccc1		-37.1%
COc1cccc(-c2cc(C(=O)Nc3cccc(O)c3)no2)c1	3.16 µM (active)	
Clc1ccc(CSc2ncnc3c2ncn3[C@@H]2CCCCO2)cc1		-40.6% [at 11.4 µM]
CN1CCN(c2nc(-c3ccccc3)cc(C(F)(F)F)n2)CC1	8.91 µM (active)	
NS(=O)(=O)c1ccc(NCc2cnc3ccccc3n2)cc1		20.6% [at 11.4 µM]
CN(C)c1ccc(/C=N\NC(=O)c2cnc3ccccc3c2)cc1		21.3% [at 11.4 µM]
O=S(=O)(c1ccccc1)N1CCC2(CC1)CN(Cc1ccccc1)C2		-18.1%
S=C(S)O[C@@H]1C[C@@H]2C[C@H]1[C@@H]1CCC[C@H]21	15.8 µM (active)	
Cc1ccc(N2C(=O)CC(c3ccsc3)C3=C2CC(C)(C)CC3=O)cc1 (stereo not drawn)	2.51 µM (active)	
Cc1sc(NC(=O)C(C)C)c(C(=O)Nc2ccccc2)c1C	3.55 µM (active)	
COC(=O)C1=C(C)NC(C)=C([N+](=O)[O-])[C@@H]1c1ccccc1C(F)(F)F	0.126 µM (active)	
CC(=O)NCCNc1ncnc2ccc(-c3ccoc3)cc12	inactive	
NC(=NC1C2CC3CC(C2)CC1C3)Nc1ccc(I)cc1 (stereo not drawn)	5.01 µM (active)	
O=C(COc1ccc(Cl)cc1)NCCC1=CCCCC1	3.98 µM (active)	
COc1ccccc1N1CCN(CCN2C(=O)c3ccccc3C(C)(C)C2=O)CC1		-24%
CC(C)C(=O)N[C@@H]1CCCN1C(=O)/C=C\c1ccccc1		-31.2% [at 11.4 µM]
CCC(C)[C@H](NC(=O)NC1CCN(Cc2ccccc2)CC1)C(=O)OC (stereo partly drawn)		-5.66%
CC(=O)Nc1nc2ccccc2n1Cc1ccccc1	22.4 µM (active)	
C[C@@H](C(=O)Nc1ccc2ccccc2c1)[C@@H]1C[C@@]1(C)[C@@H](NC(=O)c1ccncc1Cl)c1ccccc1		-38.4%
